Reference: PubChem BioAssay (NCATS)
Records with an inconclusive call do not appear. The source made the active and inactive calls. Unless noted, calls come from the whole dose curve; as a rule, active = well fitted curve in the direction sought with a large enough effect; inconclusive = small, poorly fitted or top-dose-only effect, or another doubt; inactive = no such curve, though single readings can be large; an effect the other way counts as inactive or inconclusive.

Assays:
[1] = target: Lysosomal acid glucosylceramidase (Homo sapiens) (UniProt P04062); experiment: Glucocerebrosidase-p2 (AID 348; in the data active = potency below about 10 µM; note: potency is the fitted concentration of half-maximal effect); conditions: purified GBA, blue fluorogenic substrate, 40 min
Lysosomal acid glucosylceramidase (Homo sapiens), sequence (P04062 whole entry, looked up): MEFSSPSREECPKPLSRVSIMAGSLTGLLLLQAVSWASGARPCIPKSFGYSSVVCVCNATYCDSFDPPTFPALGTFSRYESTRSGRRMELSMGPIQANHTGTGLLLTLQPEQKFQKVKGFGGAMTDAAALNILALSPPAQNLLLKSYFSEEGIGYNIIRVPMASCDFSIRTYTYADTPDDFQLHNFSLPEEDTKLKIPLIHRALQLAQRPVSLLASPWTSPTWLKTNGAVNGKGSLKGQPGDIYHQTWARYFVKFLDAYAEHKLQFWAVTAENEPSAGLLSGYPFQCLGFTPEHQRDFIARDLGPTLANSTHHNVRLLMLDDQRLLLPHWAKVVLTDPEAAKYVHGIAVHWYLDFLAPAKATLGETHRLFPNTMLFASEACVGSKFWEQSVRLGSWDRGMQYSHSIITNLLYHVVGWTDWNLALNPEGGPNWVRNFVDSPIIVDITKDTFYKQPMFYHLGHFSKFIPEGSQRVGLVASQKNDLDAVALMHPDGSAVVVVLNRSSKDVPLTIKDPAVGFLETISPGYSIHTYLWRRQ
Summary of the method: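 Compounds titrated from 0.6 nM upwards against 0.2 nM enzyme in pH 5.9 citric acid/KH2PO4, taurocholate, tween-20; blue fluorogenic substrate 80 uM, 40 min room temperature, stopped and read Ex 365/Em 440 for AC50.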

[2] = AP1 Signaling Pathway (AID 357; active = well fitted curve in either direction with a large enough effect, not every such curve was filed as active;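 note: ME-180 reporter cells stimulated with EGF at its EC50 level; % is set by controls: 0 for no effect and ±100 for the full control effect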); conditions: ME-180 AP-1-bla reporter, EGF-induced, beta-lactamase ratio, 5 h; at 7.69 µM (top of the series) unless noted
Summary of the method: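 A ratiometric CCF4 readout (405 nm excitation; 460 and 530 nm emission) quantified AP-1-driven beta-lactamase in ME-180 cells after 5 h with compound and EC50 EGF; AC50 values were derived for activators and inhibitors.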

[3] = target: Cytochrome P450 1A2 (Homo sapiens) (UniProt P05177); experiment: p450-cyp1a2 (AID 410; calls by dose curve; note: potency is the fitted concentration of half-maximal effect;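 for activity change, negative = inhibition: -100% = full effect of reference inhibitor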); conditions: recombinant CYP1A2, luciferin-ME demethylation, luminescence; series mostly up to 57 µM
Cytochrome P450 1A2 (Homo sapiens), sequence (P05177 whole entry, looked up): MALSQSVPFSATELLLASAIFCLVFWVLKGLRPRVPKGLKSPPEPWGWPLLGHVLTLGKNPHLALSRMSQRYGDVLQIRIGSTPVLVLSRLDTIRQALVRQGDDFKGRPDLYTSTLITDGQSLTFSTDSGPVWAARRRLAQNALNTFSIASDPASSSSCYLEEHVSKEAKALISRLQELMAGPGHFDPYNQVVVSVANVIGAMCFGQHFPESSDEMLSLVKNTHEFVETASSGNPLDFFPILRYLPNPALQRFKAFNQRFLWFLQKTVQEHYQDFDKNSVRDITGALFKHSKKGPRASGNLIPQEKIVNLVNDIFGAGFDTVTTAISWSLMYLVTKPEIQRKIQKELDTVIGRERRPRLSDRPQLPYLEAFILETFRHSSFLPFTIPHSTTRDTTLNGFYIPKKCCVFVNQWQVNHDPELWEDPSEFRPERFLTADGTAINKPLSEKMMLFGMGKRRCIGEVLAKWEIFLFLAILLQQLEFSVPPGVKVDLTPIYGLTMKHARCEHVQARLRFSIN
Summary of the method: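 Inhibition was calculated relative to 57 uM furafylline (full inhibition). The reaction used human CYP1A2 at 20nM with Luciferin-ME at its Km, 100uM, driven by an NADPH-regenerating system for 60 min at room temperature.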

[4] = NFAT Signaling Pathway (AID 444; active = well fitted curve in either direction with a large enough effect, not every such curve was filed as active;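 note: carbachol stimulus at about its EC50 of 1 µM final; % is set by controls: 0 for no effect and ±100 for the full control effect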); conditions: Jurkat NFAT-bla M1, carbachol, beta-lactamase ratio, 5 h; at 7.69 µM (top of the series) unless noted
Summary of the method: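 Jurkat cells carrying an NFAT-driven β-lactamase reporter and co-transfected muscarinic M1 receptor were treated with compound plus carbachol (1 uM final, an EC50 level) for 5 h at 37 °C. CCF4 loading followed for 1 h at RT; 460/530 nm ratio gave %activity.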

[5] = Stat Signaling Pathway (AID 446; active = well fitted curve in either direction with a large enough effect, not every such curve was filed as active;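 note: ME-180 cervical cancer cells given 40 pM IL-6 alongside compound; SIE-controlled beta-lactamase reporter measured as 460/530 nm FRET emission ratio; % is set by controls: 0 for no effect and ±100 for the full control effect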); conditions: ME-180 SIE beta-lactamase reporter, IL-6 stimulated, 5 h; at 7.69 µM (top of the series) unless noted
Summary of the method: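 ME-180 SIE-bla cells; overnight plating; cpd + IL-6 40 pM, 5 h, 37 C; LiveBLAzer 2.5 h RT; 460/530 nm emission ratio. Normalized to 300 pM IL-6 and 125 nM JAK inhibitor controls.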

[6] = target: Glucocorticoid receptor (Homo sapiens) (UniProt P04150); experiment: GR-GFP Redistribution (AID 450;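 active = compounds whose dose series gives a full or clear partial fitted curve of increased nuclear translocation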; note: potency is the fitted concentration of half-maximal effect); conditions: U2OS GR-GFP nuclear translocation, laser cytometry, 2 h
Glucocorticoid receptor (Homo sapiens), sequence (P04150 whole entry, looked up, the tested form may be a part): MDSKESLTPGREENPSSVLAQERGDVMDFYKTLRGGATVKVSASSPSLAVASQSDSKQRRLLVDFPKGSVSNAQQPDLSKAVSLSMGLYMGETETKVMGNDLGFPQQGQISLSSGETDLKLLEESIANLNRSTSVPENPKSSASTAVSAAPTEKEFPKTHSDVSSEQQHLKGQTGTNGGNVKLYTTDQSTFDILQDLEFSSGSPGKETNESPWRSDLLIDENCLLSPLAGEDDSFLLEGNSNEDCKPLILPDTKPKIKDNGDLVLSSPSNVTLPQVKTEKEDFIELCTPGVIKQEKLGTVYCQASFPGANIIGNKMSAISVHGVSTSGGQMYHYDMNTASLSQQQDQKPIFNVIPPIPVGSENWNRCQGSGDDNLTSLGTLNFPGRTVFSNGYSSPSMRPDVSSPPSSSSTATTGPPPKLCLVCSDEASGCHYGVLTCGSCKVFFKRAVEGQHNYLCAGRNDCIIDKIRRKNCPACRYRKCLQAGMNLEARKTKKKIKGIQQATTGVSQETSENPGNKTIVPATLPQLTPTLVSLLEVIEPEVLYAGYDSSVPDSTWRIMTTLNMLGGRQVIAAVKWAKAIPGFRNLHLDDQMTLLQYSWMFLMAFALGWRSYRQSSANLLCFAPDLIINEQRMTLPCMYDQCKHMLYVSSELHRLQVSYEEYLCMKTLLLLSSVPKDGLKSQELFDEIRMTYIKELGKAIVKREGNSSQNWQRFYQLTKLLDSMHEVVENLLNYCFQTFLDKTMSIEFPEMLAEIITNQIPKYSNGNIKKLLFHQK

[7] = target: Glucocorticoid receptor (Homo sapiens) (UniProt P04150); experiment: GR-EFC Redistribution (AID 451; calls by dose curve; note: potency is the fitted concentration of half-maximal effect); conditions: CHO-K1 GR-EFC translocation, beta-gal luminescence, 2 h
Summary of the method: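 CHO-K1 cells stably expressing nuclear-localized β-gal enzyme acceptor and GR fused C-terminally to the enzyme donor fragment; ligand-driven nuclear translocation restores β-gal by complementation. Compounds titrated up to 46 uM final, 2 h at 37 °C; luminescence read.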

[8] = target: Mitogen-activated protein kinase 10 (Mus musculus) (UniProt Q61831); experiment: JNK3 AlphaScreen Assay (AID 530; active = well fitted curve in either direction with a large enough effect, not every such curve was filed as active;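 note: kinase came from lysate of stimulated human HepG2 cells; signal reports phosphorylation of biotinylated GST-cJun 1-79 at Ser73 with 10 µM ATP; % is set by controls: 0 for no effect and ±100 for the full control effect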); conditions: JNK3 lysate, c-Jun phosphorylation; series mostly up to 57.1 µM
Summary of the method: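 JNK3 came from HepG2 lysates pre-activated with IL-1beta and TNF-alpha and phosphorylated biotinylated GST-cJun (1-79) at 10 uM ATP, pH 7.6, room temperature. Compounds were titrated. AlphaScreen signal used anti-phospho-cJun (Ser73) antibody.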

[9] = target: 3',5'-cyclic-AMP phosphodiesterase 4B (Homo sapiens) (UniProt Q07343); experiment: qHTS Assay for Inhibitors of PDE-IV (AID 607; active = well fitted activation curve with a large enough effect in the main read-out, with a control signal flat, not every such curve was filed as active; note: % of control where 0% means no effect); conditions: HEK293 ACTOne CNG channel cells, membrane potential fluorescence; series mostly up to 22.9 µM
3',5'-cyclic-AMP phosphodiesterase 4B (Homo sapiens), sequence (Q07343 whole entry, looked up): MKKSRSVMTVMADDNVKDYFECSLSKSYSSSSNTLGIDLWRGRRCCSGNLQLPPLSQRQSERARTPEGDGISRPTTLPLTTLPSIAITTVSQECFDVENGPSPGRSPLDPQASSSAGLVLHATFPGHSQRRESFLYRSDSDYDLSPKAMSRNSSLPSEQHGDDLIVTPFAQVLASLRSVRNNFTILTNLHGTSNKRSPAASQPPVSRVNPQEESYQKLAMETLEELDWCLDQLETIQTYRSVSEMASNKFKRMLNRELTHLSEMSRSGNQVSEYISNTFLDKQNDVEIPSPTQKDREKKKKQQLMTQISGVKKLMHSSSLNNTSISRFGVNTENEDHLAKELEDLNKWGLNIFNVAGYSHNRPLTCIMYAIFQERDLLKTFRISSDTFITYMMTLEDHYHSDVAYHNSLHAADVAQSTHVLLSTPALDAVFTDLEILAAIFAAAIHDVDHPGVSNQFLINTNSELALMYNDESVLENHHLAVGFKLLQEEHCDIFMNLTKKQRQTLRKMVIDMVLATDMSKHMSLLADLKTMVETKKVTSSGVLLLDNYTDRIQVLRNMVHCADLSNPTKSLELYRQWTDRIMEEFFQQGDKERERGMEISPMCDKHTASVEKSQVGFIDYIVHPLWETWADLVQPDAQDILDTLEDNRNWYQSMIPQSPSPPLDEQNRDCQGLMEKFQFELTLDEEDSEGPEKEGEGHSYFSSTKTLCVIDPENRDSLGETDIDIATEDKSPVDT
Summary of the method: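 ACTOne HEK293 cells carry a modified cAMP-gated CNG channel and express endogenous PDE4; plated 1000 cells/well, compounds up to 22.9 uM final. Membrane-potential dye fluorescence (ex 535/em 590) was read; parental cells received 10 uM forskolin + 100 uM RO 20-1724.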

[10] = target: Cytochrome P450 3A4 (Homo sapiens) (UniProt P08684); experiment: qHTS Assay for Activators of Cytochrome P450 3A4 (AID 885); conditions: recombinant CYP3A4, Luciferin-PPXE luminescence, 60 min; series mostly up to 57.1 µM; note: nearly all actives have a fitted effect of over 65% in size
Cytochrome P450 3A4 (Homo sapiens), sequence (P08684 whole entry, looked up): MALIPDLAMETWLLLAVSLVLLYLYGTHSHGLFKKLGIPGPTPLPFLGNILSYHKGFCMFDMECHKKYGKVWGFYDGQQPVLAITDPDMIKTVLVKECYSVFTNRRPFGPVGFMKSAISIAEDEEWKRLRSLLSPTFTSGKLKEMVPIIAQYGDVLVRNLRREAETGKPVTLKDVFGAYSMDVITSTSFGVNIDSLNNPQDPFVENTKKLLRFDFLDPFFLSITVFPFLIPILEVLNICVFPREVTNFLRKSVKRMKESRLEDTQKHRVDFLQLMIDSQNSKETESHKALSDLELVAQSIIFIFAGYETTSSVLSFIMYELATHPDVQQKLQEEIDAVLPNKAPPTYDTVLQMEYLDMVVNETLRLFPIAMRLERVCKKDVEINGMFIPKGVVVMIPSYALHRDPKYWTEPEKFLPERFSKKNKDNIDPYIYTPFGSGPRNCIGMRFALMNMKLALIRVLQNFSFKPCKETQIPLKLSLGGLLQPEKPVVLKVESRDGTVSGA
Summary of the method: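 20nM CYP3A4 + 25uM Luciferin-PPXE (=KM), 200mM KPO4; cpd 10 min RT; NADPH regen, 60 min RT; stop w/ detection buffer, 20 min; luminescence. Normalized to 57 uM ketoconazole.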

[11] = target: Dual specificity protein kinase CLK4 (Homo sapiens) (UniProt Q9HAZ1); experiment: qHTS Assay for Inhibitors of CDC-like Kinase 4 (ADP-FP Assay) (AID 1795); conditions: Transcreener ADP fluorescence polarization; series mostly up to 50 µM;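 note: recombinant human CLK4 phosphorylating RS repeat peptide at 1 µM ATP; % is set by controls: 0 for no effect and ±100 for the full control effect; nearly all actives have a fitted effect of over 60% in size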
Dual specificity protein kinase CLK4 (Homo sapiens), sequence (Q9HAZ1 whole entry, looked up): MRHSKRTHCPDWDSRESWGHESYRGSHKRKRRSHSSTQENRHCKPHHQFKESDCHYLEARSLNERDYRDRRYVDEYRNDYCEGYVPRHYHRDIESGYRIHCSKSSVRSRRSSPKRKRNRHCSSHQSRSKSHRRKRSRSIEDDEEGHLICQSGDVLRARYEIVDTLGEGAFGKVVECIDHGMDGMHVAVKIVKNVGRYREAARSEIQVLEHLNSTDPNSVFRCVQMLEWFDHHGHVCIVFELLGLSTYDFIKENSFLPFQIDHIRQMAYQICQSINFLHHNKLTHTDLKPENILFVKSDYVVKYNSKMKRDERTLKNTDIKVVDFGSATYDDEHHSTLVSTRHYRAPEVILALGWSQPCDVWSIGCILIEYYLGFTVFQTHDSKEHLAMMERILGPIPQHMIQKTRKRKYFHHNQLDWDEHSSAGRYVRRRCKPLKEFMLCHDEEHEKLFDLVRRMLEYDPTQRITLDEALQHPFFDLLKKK
Summary of the method: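 Clk4 6.25 nM; RS peptide 100 uM; ATP 1 uM; 25 mM Tris pH 7.5, 10 mM MgCl2; 1 h reaction. ADP detected via antibody/orange tracer FP displacement; TG003 positive control.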

[12] = target: Ubiquitin carboxyl-terminal hydrolase 1 (Homo sapiens) (UniProt O94782); experiment: Inhibitors of USP1/UAF1: Pilot qHTS (AID 504865); conditions: purified USP1/UAF1, Ub-rhodamine cleavage fluorescence; series mostly up to 54.9 µM;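 note: rhodamine fluorescence freed from ubiquitin-rhodamine substrate followed over time; top concentration of the series differs between compounds; % is set by controls: 0 for no effect and ±100 for the full control effect; nearly all actives have a fitted effect of over 35% in size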
Ubiquitin carboxyl-terminal hydrolase 1 (Homo sapiens), sequence (O94782 whole entry, looked up): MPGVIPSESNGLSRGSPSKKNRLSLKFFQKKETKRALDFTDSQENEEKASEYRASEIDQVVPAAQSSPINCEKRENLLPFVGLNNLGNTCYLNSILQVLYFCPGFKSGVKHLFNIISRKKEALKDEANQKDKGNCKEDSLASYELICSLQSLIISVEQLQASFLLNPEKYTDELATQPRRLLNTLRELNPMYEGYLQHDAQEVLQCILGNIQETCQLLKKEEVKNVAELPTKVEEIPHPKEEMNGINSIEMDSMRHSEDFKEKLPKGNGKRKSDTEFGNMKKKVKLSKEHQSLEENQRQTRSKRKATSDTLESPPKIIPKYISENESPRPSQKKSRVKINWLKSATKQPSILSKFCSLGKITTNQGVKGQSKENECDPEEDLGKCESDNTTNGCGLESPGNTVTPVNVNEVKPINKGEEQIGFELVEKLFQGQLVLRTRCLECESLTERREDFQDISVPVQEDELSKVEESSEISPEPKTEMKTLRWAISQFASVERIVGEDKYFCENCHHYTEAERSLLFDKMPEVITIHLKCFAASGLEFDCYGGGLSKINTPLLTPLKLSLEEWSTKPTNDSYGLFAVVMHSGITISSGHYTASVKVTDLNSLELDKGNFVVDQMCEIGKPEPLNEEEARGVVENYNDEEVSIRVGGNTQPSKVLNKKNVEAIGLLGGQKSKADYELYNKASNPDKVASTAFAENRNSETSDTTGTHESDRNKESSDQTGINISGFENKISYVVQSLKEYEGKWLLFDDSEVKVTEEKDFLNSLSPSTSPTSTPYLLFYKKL
Summary of the method: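 In 50mM HEPES pH 7.8 containing 0.5mM EDTA, 1mM TCEP, 0.1 mg/ml BSA and 0.01% Tween-20, 1nM USP1/UAF1 is exposed to compound for 15 min, then Ub-Rho (150nM final) is added and fluorescence is read over time.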

[13] = Primary qHTS for small molecule stabilizers of the endoplasmic reticulum resident proteome: Secreted ER Calcium Modulated Protein (SERCaMP) assay (AID 1508630); conditions: SH-SY5Y GLuc-SERCaMP (Gaussia luciferase released on ER calcium loss) secretion, thapsigargin, luminescence; series mostly up to 38.4 µM; note: % is set by controls: 0 for no effect and ±100 for the full control effect
Summary of the method: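 GLuc-SERCaMP-expressing SH-SY5Y cells, pretreated 16 h with compound, are challenged with thapsigargin to empty ER calcium stores; after 4 h, coelenterazine is added directly to the medium and luminescence is imaged.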

[14] = target: Cytochrome P450 3A4 (Homo sapiens) (UniProt P08684); experiment: qHTS Assay for Inhibitors and Substrates of Cytochrome P450 3A4 (AID 884); conditions: recombinant CYP3A4, Luciferin-PPXE luminescence; series mostly up to 57.1 µM; note: potency is the fitted concentration of half-maximal effect; nearly all actives have a fitted effect of over 50% in size
Summary of the method: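 20 nM human CYP3A4 with 25 uM Luciferin-PPXE (at KM) in 200 mM KPO4, preincubated 10 min with compound; NADPH regeneration started a 60 min RT reaction. Luciferin detected by luminescence, normalized to 57 uM ketoconazole as full inhibition.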

[15] = target: Cytochrome P450 2C19 (Homo sapiens) (UniProt P33261); experiment: qHTS Assay for Inhibitors and Substrates of Cytochrome P450 2C19 (AID 899); conditions: recombinant CYP2C19, luciferin-H EGE luminescence; series mostly up to 57.1 µM; note: potency is the fitted concentration of half-maximal effect; nearly all actives have a fitted effect of over 60% in size
Cytochrome P450 2C19 (Homo sapiens), sequence (P33261 whole entry, looked up): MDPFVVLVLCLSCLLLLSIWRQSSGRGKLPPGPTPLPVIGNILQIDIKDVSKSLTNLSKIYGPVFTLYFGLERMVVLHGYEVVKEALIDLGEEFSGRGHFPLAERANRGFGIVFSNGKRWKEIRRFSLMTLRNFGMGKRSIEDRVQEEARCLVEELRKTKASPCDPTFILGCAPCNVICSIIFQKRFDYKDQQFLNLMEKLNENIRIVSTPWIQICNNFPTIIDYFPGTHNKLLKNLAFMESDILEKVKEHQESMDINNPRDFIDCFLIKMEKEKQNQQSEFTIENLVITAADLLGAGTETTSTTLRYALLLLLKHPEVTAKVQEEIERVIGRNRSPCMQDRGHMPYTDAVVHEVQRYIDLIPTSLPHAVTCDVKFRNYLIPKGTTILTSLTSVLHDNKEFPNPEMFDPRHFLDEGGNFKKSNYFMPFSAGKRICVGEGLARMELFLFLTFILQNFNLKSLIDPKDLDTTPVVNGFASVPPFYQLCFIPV
Summary of the method: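 NADPH-dependent conversion of Luciferin-H EGE (10uM, at KM) by 5nM enzyme in 50mM KPO4, 60 min at 37C following 10 min compound preincubation. Stopped with luciferin detection buffer; luminescence read after 20 min.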

[16] = target: Cytochrome P450 2C9 (Homo sapiens) (UniProt P11712); experiment: qHTS Assay for Inhibitors and Substrates of Cytochrome P450 2C9 (AID 883); conditions: recombinant CYP2C9, luciferin-H luminescence, 60 min; series mostly up to 57.1 µM; note: % is set by controls: 0 for no effect and ±100 for the full control effect; nearly all actives have a fitted effect of over 60% in size
Summary of the method: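 A luminogenic readout tracked human CYP2C9 (10nM) converting deoxyluciferin (100uM, at KM) in 25mM KPO4 during 60 min at 37C with regenerated NADPH. Values normalized to 57uM sulphaphenazole as complete inhibition.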

[17] = target: Dual specificity protein kinase CLK4 (Homo sapiens) (UniProt Q9HAZ1); experiment: qHTS Assay for Inhibitors of CDC-like Kinase 4 (ADP-Glo Assay) (AID 1771); conditions: recombinant CLK4, ADP-Glo luminescence; series mostly up to 80 µM; note: nearly all actives have a fitted effect of over 70% in size; note: potency is the fitted concentration of half-maximal effect
Summary of the method: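 Kinase reaction: Clk4 at 25 nM, RS repeat peptide substrate at 100 uM, ATP at 1 uM, 1 hr, room temperature. Product ADP detected as luciferase signal via ADP-Glo.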

[18] = target: Cytochrome P450 2D6 (Homo sapiens) (UniProt P10635); experiment: qHTS Assay for Inhibitors and Substrates of Cytochrome P450 2D6 (AID 891); conditions: recombinant CYP2D6, luciferin-ME EGE luminescence; series mostly up to 57.1 µM; note: potency is the fitted concentration of half-maximal effect; nearly all actives have a fitted effect of over 60% in size
Summary of the method: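 Human CYP2D6 (5 nM) with 30 uM Luciferin-ME EGE (at Km) in 100 mM KPO4, compound preincubated 10 min, then NADPH regeneration system for 60 min at room temperature. Luciferin read by luminescence; normalized to 1.43 uM quinidine.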

CN(C)C(=O)c1ccc(-c2ccc3ncnc(N4CCOCC4)c3c2)cc1
inactive: Potency [1] > 11.4 µM | activity change, negative = inhibition [2] -25.6% | Potency [3] | activity change, negative = inhibition [4] 11.5% | activity, negative = inhibition [5] -8.9% | Potency [6] > 46 µM | Potency [7] > 46 µM | Potency [8] | Potency [9] | Potency [10] | Potency [11] | Potency [12] | outcome [13]

COc1cccc(-c2cncnc2NCc2cccnc2)c1
active: Potency [3] 0.794 µM | Potency [14] 1.26 µM | Potency [15] 0.316 µM
inactive: Potency [1] > 11.4 µM | activity change, negative = inhibition [2] -6.26% | activity change, negative = inhibition [4] -6.72% | activity, negative = inhibition [5] 3.03% | Potency [6] > 46 µM | Potency [7] > 46 µM | Potency [8] | Potency [9] | Potency [10] | Potency [11] | Potency [12] | outcome [13]

c1ccc(CNc2cc(-c3ccoc3)ncn2)cc1
active: Potency [3] 25.1 µM
inactive: Potency [1] > 11.4 µM | activity change, negative = inhibition [2] -7.43% | activity change, negative = inhibition [4] -2.19% | activity, negative = inhibition [5] -2.59% | Potency [6] > 46 µM | Potency [7] > 46 µM | Potency [8] | Potency [9] | Potency [10] | Potency [11] | Potency [12] | outcome [13]

CC(=O)NCCNc1nc(-c2c(C)noc2C)nc2ccccc12
inactive: Potency [1] > 11.4 µM | activity change, negative = inhibition [2] 5.25% | activity change, negative = inhibition [4] 6.76% | activity, negative = inhibition [5] 1.96% | Potency [6] > 46 µM | Potency [7] > 46 µM | Potency [8] | Potency [9] | Potency [10] | Potency [11] | Potency [12] | outcome [13]
active: Potency [3] 1.58 µM

CNc1cc(-c2ccccc2C)ncn1
inactive: Potency [1] > 11.4 µM | activity change, negative = inhibition [2] 2.36% | activity change, negative = inhibition [4] 2.04% | activity, negative = inhibition [5] 13.3% | Potency [6] > 46 µM | Potency [7] > 46 µM | Potency [8] | Potency [9] | Potency [11] | Potency [12] | outcome [13]
active: Potency [3] 10 µM

CN(Cc1ccco1)c1cc(-c2cccc(C#N)c2)ncn1
active: Potency [3] 0.794 µM | Potency [17] 28.2 µM
inactive: Potency [1] > 11.4 µM | activity change, negative = inhibition [2] -7.22% | activity change, negative = inhibition [4] 11.4% | activity, negative = inhibition [5] 8.43% | Potency [6] > 46 µM | Potency [7] > 46 µM | Potency [8] | Potency [9] | activity change, negative = inhibition [16] 12.3% [at 2.29 µM] | Potency [12] | outcome [13]

COCCNc1nc(-c2c(C)noc2C)nc2ccccc12
inactive: Potency [1] > 11.4 µM | activity change, negative = inhibition [2] 1.66% | activity change, negative = inhibition [4] 22.9% | activity, negative = inhibition [5] 17.6% | Potency [6] > 46 µM | Potency [7] > 46 µM | Potency [8] | Potency [9] | Potency [10] | Potency [11] | Potency [12] | outcome [13]
active: Potency [3] 0.126 µM

COc1cccc(Cn2c(=O)c(-c3cccs3)nc3cnc(OCc4ccccc4)nc32)c1
active: Potency [3] 1.58 µM
inactive: Potency [1] > 11.4 µM | activity change, negative = inhibition [2] 27.9% | activity change, negative = inhibition [4] 3.84% | Potency [6] > 9.22 µM | Potency [7] > 46 µM | Potency [8] | Potency [9] | Potency [10] | Potency [17] | Potency [12] | outcome [13]

CN(C)c1ccc(-c2nc(-n3ccnc3)c3ccccc3n2)cc1
active: Potency [1] 8.28 µM | Potency [3] 0.316 µM | Potency [14] 0.631 µM | Potency [18] 7.94 µM | Potency [15] 2.51 µM | Potency [17] 11.2 µM
inactive: activity, negative = inhibition [5] -23.3% | Potency [6] > 46 µM | Potency [7] > 46 µM | Potency [8] | Potency [9] | Potency [10] | Potency [12] | outcome [13]

Cc1ccccc1-c1cc(NCc2cccnc2)ncn1
active: Potency [3] 3.98 µM
inactive: Potency [1] > 11.4 µM | activity change, negative = inhibition [2] 6.3% | activity change, negative = inhibition [4] 2.72% | activity, negative = inhibition [5] -6.88% | Potency [6] > 46 µM | Potency [7] > 46 µM | Potency [8] | Potency [9] | Potency [10] | Potency [11] | Potency [12] | outcome [13]
